Data reported in PubChem BioAssay (NCATS).
Results filed as inconclusive are left out. Active and inactive are the calls of the source. Calls follow the shape of the dose curve; as a rule, active = well fitted cell-killing curve with a large enough effect; inconclusive = small, poorly fitted or top-dose-only effect, or effect the other way; inactive = flat fitted curve, though single readings scatter.

Each compound was assayed on JEG-3 (assay: Primary qHTS to identify gynecologic anti-cancer compounds using libraries of approved drugs and bioactive compounds (AID 1345084; also: nearly all actives have a fitted effect of over 55% in size)). Details: Gynecologic cancer cell panel viability, ATPlite luminescence, 48 h; series mostly up to 57.5 µM; activity change, negative = cytotoxicity: at the top concentration.
Method in brief: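 Measured: luminescence after ATPlite addition (15 min, RT). Exposure: 48 h, 37 C, 5% CO2.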
% is scaled to controls: 0 for no effect and ±100 for the full control effect; potency is read from the fitted curve at half-maximal effect.

Compound	activity change, negative = cytotoxicity	Potency
CN(C)[C@@H]1C(=O)C(C(N)=O)=C(O)[C@@]2(O)C(=O)C3=C(O)c4c(O)ccc(Cl)c4[C@@](C)(O)C3C[C@@H]12 (some centres not stated)	20.8% (inactive)	
CC(C)[C@H](NC(=O)c1nn(Cc2ccc(F)cc2)c2ccccc12)C(N)=O	5.17% (inactive)	
CN1CCCCC1Cn1cc(C(=O)c2cc([N+](=O)[O-])ccc2I)c2ccccc21 (configuration not stated)	-8.63% (inactive)	
C=C1C(=O)CC2OC2(C)CC2OC(=O)C(=C)C2C(O)C1OC(=O)/C(C)=C\C (configuration not stated)	-8.35% [at 38.5 µM] (inactive)	
CC12CCC3C(C1)c1c(cc(O)c(C(=O)c4ccccc4)c1OC3(C)C)O2 (configuration not stated)	11.9% [at 38.5 µM] (inactive)	
CN1C(=O)[C@@H](Cc2c[nH]c3ccccc23)N=C(c2ccccc2F)c2ccccc21	-6.12% (inactive)	
C#C[C@]1(O)CC[C@H]2[C@@H]3CC[C@H]4Cc5nc6nc7ccccc7n6cc5C[C@]4(C)[C@H]3CC[C@@]21C	-28.2% (inactive)	
CC(C)[C@H]1OC(=O)[C@H](Cc2ccccc2)N(C)C(=O)[C@@H](C(C)C)OC(=O)[C@H](Cc2ccccc2)N(C)C(=O)[C@@H](C(C)C)OC(=O)[C@H](Cc2ccccc2)N(C)C1=O	4.73% [at 25.3 µM] (inactive)	
CCC1C2CC3C4N(C)c5ccccc5C45CC(C2C5O)N3C1O (configuration not stated)	9.25% [at 38.5 µM] (inactive)	
CCCCCCC1C(=O)O[C@H](C)[C@H](NC(=O)c2cccc(NC=O)c2O)C(=O)O[C@@H](C)[C@@H]1OC(=O)CC(C)C (some centres not stated)	-14.9% (inactive)	
CCN1C[C@]2(COC)CC[C@H](O)[C@@]34C5C[C@@H]6[C@@H](OC)C[C@@](OC(C)=O)(C5[C@@H]6OC(C)=O)[C@H]([C@H](OC)C23)[C@@H]14 (some centres not stated)	10.5% [at 25.3 µM] (inactive)	
C[C@]12CC[C@H](O)C[C@@]1(O)CC[C@@H]1[C@@H]2CC[C@]2(C)[C@@H](c3ccc(=O)oc3)CC[C@]12O	-24.2% (inactive)	
CN1C(=O)N(c2ccc(C#N)c(C(F)(F)F)c2)C(=O)[C@@]1(CO)c1ccccc1	-3.61% (inactive)	
CC(=O)O[C@H]1C[C@]2(O)[C@@H]3CC[C@@H]4C[C@@H](O)CC[C@]4(C)[C@H]3CC[C@]2(C)[C@H]1c1ccc(=O)oc1		316 nM (active)
CCCCCn1cc(C(=O)Oc2cccc3cccnc23)c2ccccc21	14.9% (inactive)	
CN=C(NS(=O)(=O)c1ccc(Cl)cc1)N1C[C@H](c2ccccc2)C(c2ccc(Cl)cc2)=N1	16.7% (inactive)	

Compound	activity change, negative = cytotoxicity	Potency
C=C(C)[C@@]12O[C@@H]1[C@@]1(C)C(=CC2=O)CC[C@@H](OC(C)=O)[C@@H]1C	-8.48% (inactive)	
CN(Cc1cccc(-c2ccncc2)c1)C(=O)Oc1ccc(-c2ccc(C(N)=O)cc2)cc1	6.45% (inactive)	
CC1=CC2OC3CC(O)[C@](C)([C@@]2(C)C(O)C1=O)[C@]31CO1 (some centres not stated)	0.466% (inactive)	
CC[C@H](O)[C@@H](C)[C@H]1O[C@@H]1C[C@H](C)/C=C/C=C(\C)[C@H]1OC(=O)C[C@H](O)CC[C@@](C)(O)[C@@H](OC(C)=O)/C=C/[C@@H]1C	26.2% (inactive)	
CN(C(=O)C(c1ccccc1)c1ccccc1)[C@H](CN1CC[C@H](O)C1)c1ccccc1	-0.647% (inactive)	
COC(=O)C12C(=O)C(C)(O)C(=O)C1(C)C(C)=CC1C34CCC(OC3=O)C(C)(C)C4CCC12C (configuration not stated)	6.58% [at 25.3 µM] (inactive)	
CCOc1ccc(Oc2ccc(OCc3cc(F)ccc3F)cc2)c(N)c1	1.68% (inactive)	
Cc1ccc2c(c1)[C@H]1CN(C)CC[C@H]1N2C(=O)CSc1nnnn1-c1ccc(Cl)cc1	-3.47% (inactive)	
C=C1C2(C)CC3C(C)(O)C4=CC(=O)OC(C)(C)C4=CCC3(C)C13C(=O)OC(C)C3(O)C2=O (configuration not stated)	0.127% [at 25.3 µM] (inactive)	
CCCN(CCC)[C@@H]1CCc2ccc3[nH]c(C#N)cc3c2C1	7.84% (inactive)	
C[C@]12CC[C@H](O)C[C@@H]1CC[C@@H]1[C@@H]2CC[C@]2(C)[C@@H](C3=CC(=O)OC3)CC[C@]12O	-19.3% [at 38.5 µM] (inactive)	
CC1=CC(=O)[C@@H](O)[C@@]2(C)C1C[C@H]1OC(=O)[C@H](O)[C@@]3(O)[C@@H](C)[C@@H](O)[C@H](O)C2[C@@]13C (some centres not stated)	1.22% [at 38.5 µM] (inactive)	
c1ccc([C@@H]2C[C@H]2NC2CCNCC2)cc1	4.82% (inactive)	
CC(=O)OC[C@]12[C@H](OC(C)=O)C(=O)[C@@H]3[C@@H](O)[C@@]14O[C@@]3(C)COC(=O)c1cccnc1[C@@H](C)[C@H](C)C(=O)O[C@@H]([C@H](OC(C)=O)[C@@H]2OC(C)=O)[C@]4(C)O	2.7% [at 25.3 µM] (inactive)	
Cc1c(N[C@@H](c2nnc(-c3ccc(C#N)cc3)o2)[C@H](C)O)ccc(C#N)c1Cl	-22.2% (inactive)	
COc1ccc2c(c1)c(CCN(C)C)cn2S(=O)(=O)c1ccccc1	-4.32% (inactive)	
